Measured values: PubChem BioAssay (NCATS)
Inconclusive results are not listed. The source made the active and inactive calls. The call rests on the fitted dose curve; in most records, active means well fitted cell-killing curve with a large enough effect; inconclusive means small, poorly fitted or top-dose-only effect, or effect the other way; inactive means flat fitted curve, though single readings scatter.

Each compound was assayed on C33A (assay: Primary qHTS to identify gynecologic anti-cancer compounds using libraries of approved drugs and bioactive compounds (AID 1345084; further: nearly all actives have a fitted effect of over 55% in size)). Conditions: Gynecologic cancer cell panel viability, ATPlite luminescence, 48 h; series mostly up to 57.5 µM; activity change, negative = cytotoxicity: at the top concentration.
Method in brief: (§1)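 Five-concentration response, 48 h; readout is ATP-driven luciferase luminescence.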
On the % scale 0 is the no-effect control and ±100 the full control effect.

Row | Structure (SMILES) | activity change, negative = cytotoxicity
1 | C1CN2CCC1CC2 | 1.15% (inactive)
2 | CCC1(CC)C(=O)NC(=O)NC1=O | 2.2% (inactive)
3 | CC(C)(C)OC(=O)c1ncn2c1[C@@H]1CCCN1C(=O)c1c(Br)cccc1-2 | 5.09% (inactive)
4 | CN1C(=O)CN=C(c2ccccc2)c2cc([N+](=O)[O-])ccc21 | 6.29% (inactive)
5 | CCOC(=O)C(c1c(O)c2ccccc2oc1=O)c1c(O)c2ccccc2oc1=O | 2.37% (inactive)
6 | CNC(C)Cc1ccccc1OC (centres undefined) | -5% (inactive)
7 | ClCc1cccc(Cl)c1 | -6.75% (inactive)
8 | CC(CC(C(N)=O)(c1ccccc1)c1ccccc1)N(C)C (centres undefined) | 3.16% (inactive)
9 | CC1Sc2c(C(=O)O)c(=O)c3cc(F)c(N4CCNCC4)cc3n21 (centres undefined) | 2.06% (inactive)
10 | O=C(CBr)Nc1ccc(Cl)cc1C(=O)c1ccccc1F | 4.5% (inactive)
11 | COP(=O)(OC)C(O)C(Cl)(Cl)Cl (centres undefined) | 7.32% (inactive)
12 | C[C@H]1CNCCc2ccc(Cl)cc21 | -9.73% (inactive)
13 | COc1cc(N)c(Cl)cc1C(=O)NC1CN2CCC1CC2 (centres undefined) | 5.38% (inactive)
14 | COC(=O)C1=CCCN(C)C1 | 12.1% (inactive)
15 | C[C@@H]1CN(C2CCC(C#N)(c3ccc(F)cc3)CC2)CC[C@]1(C(=O)O)c1ccccc1 (some centres undefined) | 3.49% (inactive)
16 | CCOC(=O)NC(O)C(Cl)(Cl)Cl (centres undefined) | 4.89% (inactive)
17 | OC(O)C(Cl)(Cl)Cl | 3.04% (inactive)
18 | ClCCCN1CCN(c2cccc(Cl)c2)CC1 | -1.57% (inactive)
19 | C#C[C@]1(O)C=C[C@H]2[C@@H]3CCC4=CC(=O)CC[C@@H]4[C@H]3CC[C@@]21CC | -0.328% (inactive)
20 | O=c1[nH]c2cc(Cl)ccc2n1C1CCNCC1 | 11.6% (inactive)

Row | Structure (SMILES) | activity change, negative = cytotoxicity
21 | O=C(O)Cc1ccccc1 | 21% (inactive)
22 | CC(C)(O)C(Cl)(Cl)Cl | 2.07% (inactive)
23 | C[N+]1(CCC(C(N)=O)(c2ccccc2)c2ccccc2)CCCCC1 | 2.88% (inactive)
24 | CCc1ccc(C2CCNCC2)cc1 | 9.12% (inactive)
25 | C[C@]12CC[C@H]3[C@@H](CCC4=CC(=O)CC[C@@H]43)[C@@H]1CC[C@@H]2O | -0.772% (inactive)
26 | Cc1ccc(N=CN(C)C=Nc2ccc(C)cc2C)c(C)c1 | -6.11% (inactive)
27 | COP(=O)(OC)OC=C(Cl)Cl | 4.99% (inactive)
28 | CCN1CCCC1CNC(=O)C(O)(c1ccccc1)c1ccccc1 (centres undefined) | 14% (inactive)
29 | CN(C)C(=O)Oc1cc(OC(=O)N(C)C)cc(C(O)CNC(C)(C)C)c1 (centres undefined) | 5.11% (inactive)
30 | O=C1CN2CCOC2(c2ccccc2Cl)c2cc(Cl)ccc2N1 (centres undefined) | 8.43% (inactive)
31 | COP(=S)(OC)Oc1ccc(Sc2ccc(OP(=S)(OC)OC)cc2)cc1 | 1.58% (inactive)
32 | O=C(O)c1nn(Cc2ccc(Cl)cc2Cl)c2ccccc12 | 17.9% (inactive)
33 | COCC(=O)N(c1c(C)cccc1C)C(C)C(=O)OC (centres undefined) | 5.38% (inactive)
34 | NC(=O)OCCCc1ccccc1 | 2.73% (inactive)
35 | CCN(CC)CCOC(=O)C(C)(c1ccccc1)c1ccccc1 | 6.54% (inactive)
36 | CCOP(=S)(OCC)O/N=C(\C#N)c1ccccc1 | -9.85% (inactive)
37 | O=C(CCCCl)c1ccc(F)cc1 | -1.45% (inactive)
38 | C[N+]1(C)[C@@H]2CC[C@H]1CC(OC(=O)C(CO)c1ccccc1)C2 (some centres undefined) | 7.86% (inactive)
39 | CC1=C2[C@H]3OC(=O)[C@@H](C)[C@@H]3CC[C@@]2(C)C=CC1=O | 2.17% (inactive)
40 | Sc1ccccc1Cl | 14.8% (inactive)

The compounds below were run on CAOV3 in the same assay as above. Conditions: Gynecologic cancer cell panel viability, ATPlite luminescence, 48 h; series mostly up to 57.5 µM; activity change, negative = cytotoxicity: at the top concentration.
Method in brief: as §1

Row | Structure (SMILES) | activity change, negative = cytotoxicity
41 | C1CN2CCC1CC2 | 2.65% (inactive)
42 | CC(C)(C)OC(=O)c1ncn2c1[C@@H]1CCCN1C(=O)c1c(Br)cccc1-2 | 0.516% (inactive)
43 | CN1C(=O)CN=C(c2ccccc2)c2cc([N+](=O)[O-])ccc21 | 9.34% (inactive)
44 | CNC(C)Cc1ccccc1OC (centres undefined) | -0.831% (inactive)
45 | ClCc1cccc(Cl)c1 | 14.7% (inactive)
46 | CC1Sc2c(C(=O)O)c(=O)c3cc(F)c(N4CCNCC4)cc3n21 (centres undefined) | -12.2% (inactive)
47 | COP(=O)(OC)C(O)C(Cl)(Cl)Cl (centres undefined) | 0% (inactive)
48 | COc1cc(N)c(Cl)cc1C(=O)NC1CN2CCC1CC2 (centres undefined) | 4.05% (inactive)
49 | COC(=O)C1=CCCN(C)C1 | 21.7% (inactive)
50 | C[C@@H]1CN(C2CCC(C#N)(c3ccc(F)cc3)CC2)CC[C@]1(C(=O)O)c1ccccc1 (some centres undefined) | 1.64% (inactive)
51 | CCOC(=O)NC(O)C(Cl)(Cl)Cl (centres undefined) | -20.2% (inactive)
52 | C#C[C@]1(O)C=C[C@H]2[C@@H]3CCC4=CC(=O)CC[C@@H]4[C@H]3CC[C@@]21CC | 9.47% (inactive)
53 | O=c1[nH]c2cc(Cl)ccc2n1C1CCNCC1 | 16.8% (inactive)
54 | CC(C)(O)C(Cl)(Cl)Cl | -15.1% (inactive)
55 | C[N+]1(CCC(C(N)=O)(c2ccccc2)c2ccccc2)CCCCC1 | 4.58% (inactive)
56 | CCc1ccc(C2CCNCC2)cc1 | 4% (inactive)
57 | C[C@]12CC[C@H]3[C@@H](CCC4=CC(=O)CC[C@@H]43)[C@@H]1CC[C@@H]2O | -8.41% (inactive)
58 | Cc1ccc(N=CN(C)C=Nc2ccc(C)cc2C)c(C)c1 | -5.34% (inactive)
59 | COP(=O)(OC)OC=C(Cl)Cl | 1.32% (inactive)
60 | CN(C)C(=O)Oc1cc(OC(=O)N(C)C)cc(C(O)CNC(C)(C)C)c1 (centres undefined) | 0.194% (inactive)
61 | O=C1CN2CCOC2(c2ccccc2Cl)c2cc(Cl)ccc2N1 (centres undefined) | -5.3% (inactive)
62 | O=C(O)c1nn(Cc2ccc(Cl)cc2Cl)c2ccccc12 | 0% (inactive)
63 | COCC(=O)N(c1c(C)cccc1C)C(C)C(=O)OC (centres undefined) | 28.2% (inactive)
64 | NC(=O)OCCCc1ccccc1 | 6.47% (inactive)
65 | CCN(CC)CCOC(=O)C(C)(c1ccccc1)c1ccccc1 | 5.99% (inactive)
66 | O=C(CCCCl)c1ccc(F)cc1 | -1.8% (inactive)
67 | C[N+]1(C)[C@@H]2CC[C@H]1CC(OC(=O)C(CO)c1ccccc1)C2 (some centres undefined) | 7.31% (inactive)
68 | CC1=C2[C@H]3OC(=O)[C@@H](C)[C@@H]3CC[C@@]2(C)C=CC1=O | -2.91% (inactive)
69 | Sc1ccccc1Cl | -14.2% (inactive)
